Test results: PubChem BioAssay AID1210 (NMMLSC, 2008)
Unmarked numbers belong to inactive results. Active and inactive are the calls of the source.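 How the source made its calls: active means blocks over 70% of labeled estradiol binding at 10 µM, or over a set limit at 100 nM; inactive means the rest.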

target: Estrogen receptor beta (Homo sapiens) (UniProt Q92731); test: ERbeta ligand binders by competition, primary screen, cell-based, Cos7 ERbeta-GFP, flow cytometry (AID 1210); details: fluorescent estrogen binding, at 10 µM, hits give high values;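 further: 0% = DMSO vehicle wells and 100% = complete loss of labeled estradiol signal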
Sequence (Q92731 whole entry, looked up): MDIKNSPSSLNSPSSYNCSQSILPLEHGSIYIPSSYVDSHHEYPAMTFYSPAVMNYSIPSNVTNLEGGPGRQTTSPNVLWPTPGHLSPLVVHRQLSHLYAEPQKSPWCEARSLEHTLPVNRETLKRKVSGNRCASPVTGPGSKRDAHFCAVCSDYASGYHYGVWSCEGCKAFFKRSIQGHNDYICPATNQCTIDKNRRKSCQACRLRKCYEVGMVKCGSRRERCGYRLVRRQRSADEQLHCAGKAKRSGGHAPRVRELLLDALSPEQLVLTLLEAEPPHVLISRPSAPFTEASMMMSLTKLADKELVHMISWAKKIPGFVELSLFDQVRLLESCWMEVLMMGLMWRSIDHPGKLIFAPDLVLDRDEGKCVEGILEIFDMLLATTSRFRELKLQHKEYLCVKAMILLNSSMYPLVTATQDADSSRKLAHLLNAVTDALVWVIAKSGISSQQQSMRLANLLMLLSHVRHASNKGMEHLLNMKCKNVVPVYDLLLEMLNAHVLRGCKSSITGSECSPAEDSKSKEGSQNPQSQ

Row | Compound | inhibition
1 | COc1ccccc1NC(=O)c1ccccc1NC(=O)c1cc(Cl)ccc1NC(=O)c1ccco1 | 77% (active)
2 | CCOc1ccc(NS(=O)(=O)c2ccc3c(c2)[C@H]2C=CC[C@H]2[C@@H](c2ccc(C(=O)O)cc2)N3)cc1 | 52%
3 | c1coc(C2Nc3ccccc3C3OCCC23)c1 (stereo not drawn) | 0%
4 | CCOc1cc2c(c([N+](=O)[O-])c1)NC(c1ccc(Cl)cc1)C1CC=CC21 (stereo not drawn) | 16%
5 | O=C(NC1CC1)c1ccc2c(c1)C1C3CCC(C3)C1C(c1ccccc1)N2 (stereo not drawn) | 0%
6 | CCCCOC(=O)c1c(C)oc2ccc(NS(=O)(=O)c3ccc4c5c(cccc35)C(=O)N4)cc12 | 43%
7 | COc1ccc(N2C(=O)c3ccccc3NC2c2ccc(OC)c(CSc3ccccn3)c2)cc1 (stereo not drawn) | 36%
8 | CCCOc1cc(OCCC)c2c3c(c(=O)oc2c1)CCCC3 | 20%
9 | Cc1sc2ncnc(NCc3ccco3)c2c1C | 39%
10 | CC(C)CN(Cc1c(O)ccc2c3c(c(=O)oc12)CCC3)CC(C)C | 17%
11 | CC(=O)Nc1ccc2[nH]c(C)cc(=O)c2c1 | 64%
12 | O=c1cc(-c2ccc(O)c(-c3c(O)cc(O)c4c(=O)cc(-c5ccc(O)cc5)oc34)c2)oc2cc(O)cc(O)c12 | 76% (active)
13 | COc1nnc(-c2ccc(C(=O)N3C[C@@H]4C[C@H](C3)c3cccc(=O)n3C4)cc2)c2ccccc12 | 34%
14 | O=c1oc2cc(O)ccc2c2c1CCCC2 | 12%
15 | COc1ccc(Cn2c(=O)[nH]c3cc(C(=O)NCc4ccc5c(c4)OCO5)ccc3c2=O)cc1 | 35%
16 | CCOc1ccc(NS(=O)(=O)c2ccc3c(c2)[C@H]2C=CC[C@H]2[C@@H](c2ccc([N+](=O)[O-])cc2)N3)cc1 | 1%
17 | CCCCCCc1cc2c3c(c(=O)oc2cc1OCC(=O)OC)CCC3 | 20%
18 | O=c1oc2c(O)c(O)cc3c(=O)oc4c(O)c(O)cc1c4c23 | 13%
19 | CCNC(=O)N1c2ccc(OCC)cc2C(C)=CC1(C)C | 15%

Row | Compound | inhibition
20 | O=c1oc2cc(O)c(Cl)cc2c2c1CCCC2 | 8%
21 | COc1cc([N+](=O)[O-])cc2c1NC(c1ccccc1Cl)C1CC=CC21 (stereo not drawn) | 20%
22 | COc1cc(-c2nc3ccc4ccccc4c3c3c2CCC3)cc(OC)c1O | 64%
23 | Cc1ccc(-c2n[nH]c(=S)n2/N=C/C=C/c2ccccc2[N+](=O)[O-])cc1 | 53%
24 | COc1ccc(-c2nc(C(N)=O)c3[nH]c(=O)n(-c4cccc(Cl)c4)c3n2)cc1OC | 13%
25 | Fc1ccc2c(c1)C1C=CCC1C(c1cc3c(cc1Br)OCO3)N2 (stereo not drawn) | 0%
26 | COc1ccc(C2Nc3ccccc3C(=O)N2c2ccc(C)cc2)cc1COc1ccccn1 (stereo not drawn) | 44%
27 | CCCCc1cc(=O)oc2c(C)c(O)ccc12 | 7%
28 | Cc1cccc2cc(C(c3nnnn3C(C)(C)C)N(Cc3ccco3)CC3CCCO3)c(=O)[nH]c12 (stereo not drawn) | 18%
29 | COc1ccc2c(c1)c(=O)oc1cc3oc(C)c(C)c3cc12 | 24%
30 | COc1ccc(Oc2ccc3c(c2)c2c4n3CCNC4CCC2)cc1 (stereo not drawn) | 7%
31 | COc1cc([C@@H]2Nc3ccc(S(=O)(=O)Nc4ccccc4F)cc3[C@@H]3C=CC[C@@H]32)cc(OC)c1OC | 11%
32 | CCCNC(=O)c1ccc2c(c1)C1C3CCC(C3)C1C(c1ccccc1)N2 (stereo not drawn) | 54%
33 | COc1ccccc1C(=O)Nc1nc(-c2cccs2)c(NC(C)=O)s1 | 40%
34 | O=c1oc2c(CN3CCCC3)c(O)ccc2c2c1CCC2 | 22%
35 | O=C(O)COc1cc2oc(=O)c3c(c2cc1Cl)CCCC3 | 11%
36 | CCOc1cc2c(cc1OCC)C(C(CC)CC)NCC2 (stereo not drawn) | 10%
37 | COc1cc([N+](=O)[O-])cc2c1NC(c1ccc(Br)cc1)C1CC=CC21 (stereo not drawn) | 17%
38 | O=C(C1c2ccccc2C(=O)N2CCc3ccccc3C12)N1CCN(Cc2ccccc2)CC1 (stereo not drawn) | 29%
